High-throughput results deposited in PubChem by National Center for Advancing Translational Sciences (NCATS).
A selection: hits, their analogues and other compounds. The true share with any hit is near 2.4%.
POLH inh = qHTS for Inhibitors of Polymerase Eta | DNA polymerase eta (Homo sapiens), Q9Y253 | recombinant Pol eta, fluorescent DNA replication assay | Potency, µM (series often up to 114 µM), hits mostly inhibitors | hit rate 1.2% among 390,000 | AID 588591, 2011
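Pol eta at 10 nM preincubated with compounds 15 min at room temperature; reaction started with fluorescent substrate (50 nM final) and read kinetically at 0 and 10 min.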
Pol kappa inh = qHTS for Inhibitors of Polymerase Kappa | hit rate 0.53% among 400,000 | Potency, µM (titrated, usually from 107 µM), actives largely listed as inhibitors | purified Pol kappa, fluorescent DNA synthesis assay, 10 min | DNA polymerase kappa (Homo sapiens), Q9UBT6
Target sequence (Q9UBT6 whole entry, looked up): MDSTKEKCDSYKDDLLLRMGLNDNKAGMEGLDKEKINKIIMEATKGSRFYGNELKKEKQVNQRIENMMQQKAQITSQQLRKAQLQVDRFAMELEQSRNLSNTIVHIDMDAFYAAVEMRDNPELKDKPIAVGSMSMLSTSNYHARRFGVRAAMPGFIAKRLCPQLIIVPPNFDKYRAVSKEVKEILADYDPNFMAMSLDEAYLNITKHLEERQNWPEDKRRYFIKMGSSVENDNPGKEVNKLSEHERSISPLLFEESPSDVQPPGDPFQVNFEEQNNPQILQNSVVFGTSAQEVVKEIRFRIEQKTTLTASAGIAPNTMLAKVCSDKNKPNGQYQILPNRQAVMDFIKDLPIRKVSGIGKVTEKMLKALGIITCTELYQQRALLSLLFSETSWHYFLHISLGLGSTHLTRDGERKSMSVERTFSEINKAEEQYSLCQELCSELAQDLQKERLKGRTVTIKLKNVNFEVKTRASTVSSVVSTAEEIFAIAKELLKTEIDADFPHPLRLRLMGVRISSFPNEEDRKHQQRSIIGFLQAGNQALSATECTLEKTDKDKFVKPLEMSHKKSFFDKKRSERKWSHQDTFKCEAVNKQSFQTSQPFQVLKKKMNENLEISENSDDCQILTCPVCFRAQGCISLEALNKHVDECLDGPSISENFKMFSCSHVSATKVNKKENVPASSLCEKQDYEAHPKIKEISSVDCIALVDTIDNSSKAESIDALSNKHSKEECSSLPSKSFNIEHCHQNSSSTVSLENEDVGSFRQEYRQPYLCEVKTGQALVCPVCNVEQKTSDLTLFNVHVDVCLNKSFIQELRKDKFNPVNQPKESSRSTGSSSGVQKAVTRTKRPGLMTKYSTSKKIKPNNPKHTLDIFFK
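First, compounds were pin-transferred onto 10 nM Pol kappa. After 15 min at room temperature, substrate was added to 50 nM final. Fluorescence was then measured kinetically at 0 and 10 min.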
TDP1 inh = qHTS Assay for Inhibitors of Tyrosyl-DNA Phosphodiesterase (TDP1). Tyrosyl-DNA phosphodiesterase 1 (Homo sapiens), Q9NUW8. recombinant TDP1, AlphaScreen DNA substrate cleavage. Potency, µM (top dose mostly 130 µM), hits mostly inhibitors. hit rate 0.28% among 350,000; also: nearly all actives have a fitted effect of over 40% in size
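E. coli-derived human Tdp1, 1 nM final. Cpd preinc 15 min RT; substrate 15 nM final, 5 min RT; AS bead mix 10 ug/ml final, 10 min RT. Signal loss = tyrosine-FITC cleavage. No-enzyme wells = max signal.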
POLB inh = qHTS Assay for Inhibitors of DNA Polymerase Beta; P06746; Pol beta primer extension/strand displacement, fluorescence kinetic; Potency, µM (highest dose often 114 µM), actives largely listed as inhibitors; hit rate 1.3% among 340,000; AID 485314, 2010
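Kinetic readout of DNA synthesis with strand displacement by Pol beta. Compound and 10 nM enzyme sit 15 min at room temperature; 50 nM substrate starts the reaction, read immediately and at 10 min.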
FEN1 inhibitor = qHTS Assay for the Inhibitors of Human Flap endonuclease 1 (FEN1). P39748. Potency, µM (titrated, usually from 114 µM), actives largely listed as inhibitors. hit rate 0.35% among 390,000. Recombinant FEN1 flap cleavage, fluorescence, 15 min; also: nearly all actives have a fitted effect of over 65% in size
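FEN1 at 10 nM, compound pretreatment for 15 min (room temperature), 50 nM final substrate to initiate; endpoint reads at 0 and 15 min; DMSO-only plates used as vehicle background.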
Pol iota inh = qHTS for Inhibitors of Polymerase Iota | DNA polymerase iota (Homo sapiens), Q9UNA4 | AID 588590, 2011 | Potency, µM (series often up to 115 µM), hits mostly inhibitors | Pol iota fluorescent replication assay, 10 min | hit rate 1% among 390,000
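Pol iota at 10 nM preincubated 15 min with compounds at room temperature; reaction started with fluorescent substrate, 50 nM final. Fluorescence read kinetically at 0 and 10 min; buffer-only wells as negative control.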
Hits are given with their value; n = inactive; u = inconclusive; x = no result given; ! = not active in a repeat; [ ] = dose if it differs, or a comment. Calls follow the shape of the dose curve; as a rule, active = well fitted curve in the direction sought with a large enough effect; inconclusive = small, poorly fitted or top-dose-only effect, or another doubt; inactive = no such curve, though single readings can be large; an effect the other way counts as inactive or inconclusive.

SMILES	POLH inh	Pol kappa inh	TDP1 inh	POLB inh	FEN1 inhibitor	Pol iota inh
Cc1cccc(N(CC(O)Cn2c3ccccc3c3ccccc32)S(=O)(=O)c2ccc(F)cc2)c1 (configuration not stated)	n	n	n	n	n	u
C=C1CCN(C(Cc2ccccc2)C(=O)NCc2ccc(Cl)cc2)S(=O)(=O)c2ccccc21 (configuration not stated)	x	n	n	x	n	n
Cc1cccc(CNc2cc(-c3ccoc3)ncn2)c1	x	u	n	x	x	x
COC1=CC(=O)C(O)=C(CCCCCCC/C=C/CCCCCCCC2=C(O)C(=O)C=C(OC)C2=O)C1=O	3.5µM	20µM	x	x	20µM	7.9µM
Cc1ccc(NCN2C(=O)C3C4C=CC(C4)C3C2=O)cc1 (configuration not stated)	n	n	n	n	n	n
Clc1ccc(Cn2cc3c(n2)-c2cc4ccccc4n2C3)cc1	x	n	n	x	n	n
Cn1cccc1-c1cc(C(=O)N/N=C/c2ccccc2Cl)[nH]n1	n	n	n	u	n	n
CC(/C=N/n1c(-c2ccc(Cl)cc2)n[nH]c1=S)=C\c1ccco1	18µM	u	n	u	n	u
COCCN(C(=O)COC(=O)COc1ccc2c(c1)CCC2)c1c(N)n(Cc2ccccc2)c(=O)[nH]c1=O	n	n	x	x	n	n
O=C(COc1ccccc1[N+](=O)[O-])Nc1cccc(S(=O)(=O)NC2=NCCCCC2)c1	20µM	n	x	x	n	79µM
C=C1c2cccc(O)c2C(O)=C2C(=O)[C@]3(O)C(O)=C(C(N)=O)C(=O)C(N(C)C)C3C(O)C12 (some centres not stated)	x	4µM	x	x	x	x
O=C(NCC1(c2ccccc2)CCCC1)C(=O)Nc1cccc(C(F)(F)F)c1	n	n	n	n	n	n
O=C(NCCNC[C@@H](O)COc1ccc(O)cc1)N1CCOCC1	x	n[19.4 µM]	n	x	x	x
CC(C)Cn1c(=O)c2ccccc2n2c(CCC(=O)N3CCN(c4ccccc4)CC3)nnc12	n	n	n	n	n	n
Cc1ccc(NC(=S)NC(=O)/C=C/c2ccco2)c(O)c1	u	u	n	17.8µM	n	u
N#C/C(=C\c1ccc(O)c(O)c1)C(=O)NCCCc1ccccc1	16µM!	u	n	u	n	u
Cc1cccc2cc3c(N)c(C#N)sc3nc12	n	n	n	u	u	u
CC(C)c1ccc(NC(=O)CSc2nnc(-c3ccccc3)n2C)cc1	x	n	x	x	n	n
Fc1cccc2sc(Nc3nnc(-c4ccco4)o3)nc12	u	n	n	17.8µM	n	u
O=C(C[n+]1csc2ccccc21)c1ccccc1	x	n	x	x	n	n
CS(=O)(=O)c1nc([N+](=O)[O-])nn1CCCc1ccccc1	n	n	x	x	n	n
Cc1nnc(N2CCC(C(=O)NCc3ccc(F)cc3)CC2)c2nn(-c3ccc(Cl)cc3)c(C)c12	n	n	n	79µM	n	n
CS(=O)(=O)N1CCC2(CCN(C(=O)Nc3cccc(C#N)c3)CC2)CC1	x	n	x	x	x	x
CCOC(=O)/C=C1/SCC(=O)N1CC(=O)c1ccc[nH]1	u	n	x	x	n	22.4µM
COc1cccc(NC(=O)Cn2c(=O)ccc3cc(S(=O)(=O)N4CCC(C)CC4)ccc32)c1	n	n	n	n	n	n
SMILES	POLH inh	Pol kappa inh	TDP1 inh	POLB inh	FEN1 inhibitor	Pol iota inh
CCc1ccc(-c2ccc(SCC(=O)Nc3nnc(C)s3)nn2)cc1	n	n	n	39.8µM	n	n
CCCn1c(CCC(=O)O)ccc1-c1ccc(OC)cc1	u	n	n	25µM	n	n
Cc1ccc(-c2nnn3c2nc(NCCc2ccc(Cl)cc2)c2ccccc23)cc1	n	n	n	n	n	n
CCN(CC(=O)NC(C)(C)C)Cc1cc(=O)n2c(-c3ccccc3)csc2n1	u	n	n	u	n	45µM
O=C(CCCc1ccccc1)c1ccccc1	n	n	35.5µM	n	n	n
O=C(c1cc(C(F)(F)F)cc(C(F)(F)F)c1)N1CCC2(CC1)CCN(c1ccncc1)CC2	x	n	x	x	x	x
O=C(Cc1ccccc1)NNC(=O)c1ccc(NC(=O)c2ccccc2)cc1	n	n	x	20µM	n	u
COc1cc2ccc(=O)oc2c(OC)c1OC	x	n	n	x	x	x
Cc1c(C(=O)O)cccc1-c1ccc(/C=N/Nc2ccc(Br)cc2)o1	22.4µM	n	n	u	n	u
CC(=O)c1ccc(NS(=O)(=O)c2cccc(S(=O)(=O)c3ccc(Cl)cc3)c2)cc1	n	u	n[12.3 µM]	n	n	89µM
Cc1sc(-n2cccc2)c(C(=O)O)c1C	89.1µM	n	n	u	n	u
CCOC(=O)C1=C(Cc2ccc(Cl)cc2)C(=O)c2ccccc2C1=O	n	n	n	n	u	14µM
COc1ccc(NC(=O)CSc2nc(-c3ccco3)cc(C(F)(F)F)n2)cc1	n	n	n	n	n	n
COc1cccc(C(=O)c2cn(CC(=O)NCc3ccco3)c3nc(C)ccc3c2=O)c1	39.8µM	89.1µM	n	u	n	22.4µM
COCc1cc(C)nc(OCC(=O)N/N=C/c2ccc(-c3cccc([N+](=O)[O-])c3)o2)c1C#N	x	x	n	n	x	x
CCN(CC)c1cc(C)c2cc(NC(=O)c3ccccc3OC)ccc2n1	n	n	n	u	u	n
CCOc1ccc2[nH]c(=O)c(CN(Cc3nnnn3Cc3ccco3)C3CCCCC3)cc2c1	n	n	x	20µM	n	n
COC(=O)c1ccc(NC(=O)COc2ccccc2C(=O)Nc2ccccc2)cc1	x	n	x	x	n	n
Cc1nnc(N/N=C/c2ccc(-c3ccccc3F)o2)n1N	n	n	n	u	n	3.5µM
Cc1cc(N/N=C/c2ccc(F)cc2)nc(NCc2ccccc2)n1	n	n	x	n	n	n
O=C(OCCF)N1CCN(/[N+]([O-])=N/Oc2ccc([N+](=O)[O-])cc2[N+](=O)[O-])CC1	x	n	x	x	u	n
COC1(OC)C=CC(=O)C=C1NC(=O)c1ccccc1OC(C)=O	n	n	x	x	n	10µM
O=C(O)COc1ccc(Br)cc1/C=N/O	11µM	n	x	25µM	n	u
COc1ccccc1CN1CC[C@@]2(CCCN(C(=O)c3cnccn3)C2)C1	x	n	x	x	x	x
COc1ccc(OC)c(-n2c(C)nc3cc(C(=O)O)ccc32)c1	79.4µM	n	n	n	n	n
